Outcome and AC50 data for 33 molecules are collected here from PubChem BioAssay (EPA / NIEHS).

Records with an inconclusive call do not appear. Calls of active or inactive are those of the source. Rule for the calls: active = hit-call score of the fitted dose curve at least 0.9, where 1 is the maximum; inconclusive = response in the unintended direction; inactive = score below 0.9.

A short description of this assay: ACEA_ER_AUC_viability: ACEA Biosciences xCELLigence Real-Time Cell Analysis on Estrogen Receptor Agonism for Viability (AID 2283782).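 Note: continuous compound exposure with impedance area under curve over 80 h; hit means loss of impedance signal meaning reduced cell growth or viability.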 Put shortly:
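T-47D human breast cells in phenol red-free RPMI1640 with 10% charcoal-stripped FBS were dosed with an 8-point 1:4 dilution series from 100 uM top final concentration, in duplicate. Impedance-based growth was followed for 80 h; AUC analysed versus DMSO.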
Consider `Cc1ccc2c(c1N)C(=O)c1ccccc1C2=O`, for which the outcome was inactive.
Consider `C=CC(=O)OCC(CC)(COC(=O)C=C)COC(=O)C=C`, for which the AC50 was 10.1 µM (active).
Take `CCOP(=O)(O)C(N)=O`: the molecule was classed as inactive.
Same read-out and setting: in the case of `NNC(N)=S` it was “inactive”.
Same read-out and setting: under `N#Cc1ccc(O)cc1` stands “inactive”.
In the case of `CCOP(=S)(OCC)SCSc1ccc(Cl)cc1`, the AC50 was 27.9 µM (active).
As for `CCOP(=S)(OCC)SCS(=O)(=O)CC`, the call was inactive.
As for `Cc1cc(C)c(C(=O)P(=O)(c2ccccc2)c2ccccc2)c(C)c1`, the AC50 is 73.1 µM (active).
Same read-out and setting: under `CNC(=O)Oc1ccc(N(C)C)c(C)c1` stands 39.7 µM (active).
As for `O=C(O)C(F)(F)OC(F)(F)C(F)(F)OC(F)(F)C(=O)O`, the result was inactive.
The same measure, in the same setting: under `O=C(O)C(F)(F)OC(F)(F)C(F)(F)OC(F)(F)F` stands “inactive”; under `FC(F)(F)C(F)(C(F)(F)F)C(F)(F)C(F)(F)CC1CO1` (stereo not drawn), “inactive”.
For the molecule `CC(C)(C)c1ccccc1OP(=O)(Oc1ccccc1)Oc1ccccc1`, the molecule was classed as inactive.
With `CC(Cl)CN(C)C` (stereo not drawn), the half-maximal activity concentration (AC50) is 34.9 µM (active).
Still for that read-out and setting: in the case of `Cc1c([N+](=O)[O-])cc2c(c1[N+](=O)[O-])C(C)(C)CC2(C)C` it was 82.3 µM (active).
`Cn1[nH]nnc1=S`: the molecule was classed as inactive.
With `CC(O)C#N` (stereo not drawn), the AC50 is 50 µM (active).
On to `CCN(CC)C1CCCCC1`, for which the result was inactive.
On the same count and under the same terms, in the case of `Oc1ccccc1Br` it was “inactive”; in that of `O=S(=O)(F)C(F)(F)C(F)(F)C(F)(F)C(F)(F)C(F)(F)C(F)(F)C(F)(F)C(F)(F)F`, “inactive”; in that of `ClC(Cl)=C(c1ccc(Cl)cc1)c1ccccc1Cl`, “inactive”.
The same measure, in the same setting: under `Nc1ccc([N+](=O)[O-])cc1Cl` stands “inactive”.
Same read-out and setting: under `COC(=O)C(F)(F)C(F)(F)OC(F)(C(F)(F)F)C(F)(F)OC(F)=C(F)F` (stereo not drawn) stands “inactive”; under `CCOP(=S)(OCC)SCn1nnc2ccccc2c1=O`, “inactive”.
With `COP(=O)(CCC(=O)NCO)OC`, the AC50 is 56.8 µM (active).
On the same count and under the same terms, in the case of `COP(N)(=S)OC` it was 32.4 µM (active).
Regarding `COP(=O)(O)OC`, the molecule was called inactive.
Still for that read-out and setting: under `C=C(C)C(=O)OCC1CO1` (stereo not drawn) stands “inactive”.
Still for that read-out and setting: in the case of `CC(C)(C)OOC(C)(C)C` it was “inactive”.
For the molecule `CC(C)Nc1ccc(Nc2ccccc2)cc1`, the AC50 was 18 µM (active).
As for `C/C(=N\NC(=O)Nc1cc(F)cc(F)c1)c1ncccc1C(=O)O`, the result was inactive.
With `N#Cc1c(-c2ccc(Cl)cc2)[nH]c(C(F)(F)F)c1Br`, the AC50 is 6.72 µM (active).
Turning to `CC(O)C(F)(F)C(F)(F)F` (stereo not drawn), the call was inactive.
